About 2,000 (36%) of roughly 5,500 compounds were called active. Not shown: some 18% with an inconclusive outcome. No stated cut-off is given here; in the data, active means normalized growth mostly below about 0.91 (no sharp cut-off); inconclusive means no clear call, values can overlap the other calls; inactive means mostly above about 0.92. This is one part of the list.
Experiment: chemical genetic growth profiling, strain panel (AID 1159580);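 further: tested at 20 µM; growth read once vehicle control cultures reached saturation at 30 °C; 1 = growth at the plate median or of vehicle wells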
Conditions: S. cerevisiae deletion strains, growth OD
[1] = locus YHR030C, strain SLT2, stronger effect = lower value
[2] = locus YJL187C, strain SWE1, stronger effect = lower value

Measured: normalized growth

Cc1ncc(CO)c(CO)c1O
inactive: locus YAL021C, strain ccr4, stronger effect = lower value 1.02 | locus YAL026C, strain drs2, stronger effect = lower value 1.02 | locus YAL030W, strain snc1, stronger effect = lower value 1.03 | locus YBL061C, strain skt5, stronger effect = lower value 1.02 | locus YBR009C, strain hhf1, stronger effect = lower value 1.01 | locus YBR023C, strain chs3, stronger effect = lower value 1.03 | locus YBR171W, strain sec66, stronger effect = lower value 1.04 | locus YBR231C, strain swc5, stronger effect = lower value 1.02 | locus YBR279W, strain paf1, stronger effect = lower value 1.01 | locus YCL011C, strain gbp2, stronger effect = lower value 1.02 | locus YCL016C, strain dcc1, stronger effect = lower value 1.01 | locus YCL069W, strain vba3, stronger effect = lower value 1.04 | locus YCR088W, strain abp1, stronger effect = lower value 1.01 | locus YDL005C, strain med2, stronger effect = lower value 1.03 | locus YDL040C, strain nat1, stronger effect = lower value 1.02 | locus YDR001C, strain nth1, stronger effect = lower value 1.03 | locus YDR069C, strain doa4, stronger effect = lower value 1.03 | locus YDR137W, strain rgp1, stronger effect = lower value 1.03 | locus YDR159W, strain sac3, stronger effect = lower value 1 | locus YDR195W, strain ref2 1.03 | locus YDR297W, strain sur2, stronger effect = lower value 1.03 | locus YDR334W, strain swr1, stronger effect = lower value 1.03 | locus YDR335W, strain msn5, stronger effect = lower value 1.02 | locus YDR392W, strain spt3, stronger effect = lower value 1.01 | locus YEL003W, strain gim4, stronger effect = lower value 1.02 | locus YEL037C, strain rad23, stronger effect = lower value 1.02 | locus YEL061C, strain CIN8 (second series), stronger effect = lower value 1.02 | locus YER015W, strain faa2, stronger effect = lower value 1.03 | locus YER016W, strain bim1, stronger effect = lower value 1 | locus YER111C, strain swi4, stronger effect = lower value 1.02 | locus YER155C, strain BEM2 (second series), stronger effect = lower value 1.07 | locus YFR010W, strain ubp6, stronger effect = lower value 1.02 | locus YGL167C, strain pmr1, stronger effect = lower value 1.03 | locus YGL173C, strain kem1, stronger effect = lower value 1.04 | locus YGL227W, strain vid30, stronger effect = lower value 1.02 | locus YGL240W, strain doc1, stronger effect = lower value 1.01 | locus YGL253W, strain hxk2, stronger effect = lower value 1.03 | locus YHR013C, strain ard1, stronger effect = lower value 1.03 | locus YHR027C, strain rpn1, stronger effect = lower value 1.02 | [1] 0.956 | locus YHR079C, strain IRE1, stronger effect = lower value 0.98 | locus YHR142W, strain chs7, stronger effect = lower value 1.02 | locus YJL092W, strain hpr5, stronger effect = lower value 1.01 | locus YJL095W, strain BCK1 (second series), stronger effect = lower value 1.02 | locus YJL095W, strain BCK1, stronger effect = lower value 0.973 | locus YJL115W, strain asf1, stronger effect = lower value 1.03 | locus YJL129C, strain trk1, stronger effect = lower value 1.04 | locus YJL154C, strain vps35, stronger effect = lower value 1.03 | locus YJL164C, strain tpk1, stronger effect = lower value 1.01 | locus YJL166W, strain qcr8, stronger effect = lower value 1.02 | [2] 1.03 | locus YJR066W, strain TOR1, stronger effect = lower value 0.911 | locus YKL160W, strain elf1, stronger effect = lower value 1.01 | locus YKR026C, strain gcn3, stronger effect = lower value 1.02 | locus YKR091W, strain srl3, stronger effect = lower value 1.02 | locus YLL001W, strain dnm1, stronger effect = lower value 0.999 | locus YLL026W, stronger effect = lower value 1.02 | locus YLL041C, strain sdh2, stronger effect = lower value 1.02 | locus YLR027C, strain aat2, stronger effect = lower value 1.01 | locus YLR113W, strain HOG1, stronger effect = lower value 0.962 | locus YLR221C, strain rsa3, stronger effect = lower value 1 | locus YLR258W, strain gsy2, stronger effect = lower value 1.02 | locus YLR262C, strain YPT6 (second series), stronger effect = lower value 1.04 | locus YLR320W, strain mms22, stronger effect = lower value 1.04 | locus YLR342W, strain FKS1, stronger effect = lower value 1.02 | locus YLR357W, strain rsc2, stronger effect = lower value 1 | locus YLR370C, strain arc18, stronger effect = lower value 1.03 | locus YLR384C, strain iki3, stronger effect = lower value 1.02 | locus YML120C, strain ndi1, stronger effect = lower value 1.02 | locus YMR058W, strain fet3, stronger effect = lower value 1.02 | locus YMR125W, strain sto1, stronger effect = lower value 1.01 | locus YMR129W, stronger effect = lower value 1.02 | locus YMR205C, strain PFK2, stronger effect = lower value 1.05 | locus YMR231W, strain pep5, stronger effect = lower value 1.03 | locus YNL071W, strain lat1, stronger effect = lower value 1.02 | locus YNL183C, strain NPR1, stronger effect = lower value 0.927 | locus YNL209W, strain ssb2, stronger effect = lower value 1.03 | locus YNL248C, strain rpa49, stronger effect = lower value 1.03 | locus YNL322C, strain KRE1 (second series), stronger effect = lower value 1.04 | locus YNR049C, strain mso1, stronger effect = lower value 1.03 | locus YOR001W, strain rrp6, stronger effect = lower value 1.03 | locus YOR070C, strain gyp1, stronger effect = lower value 1.03 | locus YOR080W, strain dia2, stronger effect = lower value 1.04 | locus YOR083W, strain WHI5, stronger effect = lower value 0.975 | locus YOR106W, strain vam3, stronger effect = lower value 1.03 | locus YOR231W, strain MKK1, stronger effect = lower value 0.957 | locus YOR265W, strain rbl2, stronger effect = lower value 1.03 | locus YOR270C, strain vph1, stronger effect = lower value 1.08 | locus YOR290C, strain snf2, stronger effect = lower value 1.02 | locus YPL051W, strain arl3, stronger effect = lower value 1.02 | locus YPL078C, strain atp4, stronger effect = lower value 1.02 | locus YPL106C, strain sse1, stronger effect = lower value 1.04 | locus YPL240C, strain hsp82, stronger effect = lower value 1.04 | locus YPL256C, strain CLN2, stronger effect = lower value 0.975

CC(=O)C1=C(C)Nc2ccccc2S1
active: locus YLR085C, strain ARP6, stronger effect = lower value 0.622 | locus YMR263W, strain SAP30, stronger effect = lower value 0.852 | locus YNR030W, strain Alg12, stronger effect = lower value 0.804 | locus YPL241C, strain CIN2, stronger effect = lower value 0.849 | locus YPR135W, strain CTF4, stronger effect = lower value 0.623
inactive: locus YAL013W, strain DEP1, stronger effect = lower value 0.959 | locus YBR229C, strain ROT2, stronger effect = lower value 0.949 | locus YDL101C, strain DUN1, stronger effect = lower value 0.938 | locus YDR150W, strain NUM1, stronger effect = lower value 0.911 | locus YEL061C, strain CIN8, stronger effect = lower value 0.943 | locus YGR078C, strain PAC10, stronger effect = lower value 0.982 | locus YGR229C, strain SMI1, stronger effect = lower value 1.02 | [1] 0.922 | locus YHR087W, strain rtc3, stronger effect = lower value 1.01 | [2] 0.954 | locus YJR075W, strain HOC1, stronger effect = lower value 0.974 | locus YLR039C, strain RIC1, stronger effect = lower value 0.978 | locus YLR058C, strain SHM2 (second series), stronger effect = lower value 0.987 | locus YLR262C, strain YPT6, stronger effect = lower value 1.03 | locus YML094W, strain GIM5, stronger effect = lower value 0.888 | locus YMR219W, strain ESC1, stronger effect = lower value 0.971 | locus YNL153C, strain GIM3, stronger effect = lower value 0.963 | locus YNL298W, strain CLA4 (second series), stronger effect = lower value 0.857 | locus YNL322C, strain KRE1, stronger effect = lower value 1.02 | locus YPL055C, strain LGE1, stronger effect = lower value 0.795
